Holding throughout (experiment): DAPPL (digital affinity profiling via proximity ligation, sequencing); 10 mM Tris-HCl pH 7.5, 50 mM NaCl, 1 mM DTT, 4% glycerol, room temperature, 30 min; GST-TFs on glutathione beads, 16-mer random dsDNA library, 0.1% formaldehyde crosslink after washing; high values mean tight binding
For one test, the target named is T1, FEV (Homo sapiens, UniProt Q99581 1-238).
T1 sequence: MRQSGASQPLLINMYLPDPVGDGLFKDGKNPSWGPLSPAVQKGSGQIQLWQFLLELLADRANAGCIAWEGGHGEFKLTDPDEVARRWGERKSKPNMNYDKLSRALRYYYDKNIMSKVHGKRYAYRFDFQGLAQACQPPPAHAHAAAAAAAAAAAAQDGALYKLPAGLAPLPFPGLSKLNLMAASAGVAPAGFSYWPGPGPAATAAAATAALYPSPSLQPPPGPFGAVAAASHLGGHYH
To be noted: protein: recombinant; tags: N-terminal GST; dsDNA, one strand shown. A digest of the protocol: (§1)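 Each value of binding signal is a hexamer's read frequency for a factor divided by the same hexamer's frequency in the tag-only sample. Barcoded, bead-captured GST fusions of human transcription factors made in yeast were pooled with that sample and incubated with 200 nmole of a random double-stranded 16-mer DNA library in Tris/NaCl/DTT/glycerol buffer at room temperature for 30 min. Washing, 0.1% formaldehyde crosslinking, proximity ligation, PCR and Illumina NextSeq500 sequencing followed.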

In another test the target is ETV5 (Homo sapiens, UniProt P41161 1-510). The conditions noted are these: protein: recombinant; tags: N-terminal GST; dsDNA, one strand shown. A digest of the protocol: as §1
ETV5, sequence (P41161 whole entry): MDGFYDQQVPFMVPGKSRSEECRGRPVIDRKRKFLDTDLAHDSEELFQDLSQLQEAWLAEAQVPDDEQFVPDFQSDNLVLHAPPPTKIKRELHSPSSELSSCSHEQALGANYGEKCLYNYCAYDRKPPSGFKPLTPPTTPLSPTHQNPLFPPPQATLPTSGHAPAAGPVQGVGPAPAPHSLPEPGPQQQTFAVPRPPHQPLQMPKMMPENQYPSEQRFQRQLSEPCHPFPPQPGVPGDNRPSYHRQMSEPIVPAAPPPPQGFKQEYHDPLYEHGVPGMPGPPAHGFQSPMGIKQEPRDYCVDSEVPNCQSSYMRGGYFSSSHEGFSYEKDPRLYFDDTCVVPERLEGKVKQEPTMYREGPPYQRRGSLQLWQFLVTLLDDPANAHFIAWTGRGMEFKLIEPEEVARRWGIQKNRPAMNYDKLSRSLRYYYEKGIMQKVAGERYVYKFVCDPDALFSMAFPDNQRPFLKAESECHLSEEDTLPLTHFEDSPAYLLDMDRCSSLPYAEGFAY
The target of another test is HSF1 (Homo sapiens, UniProt Q00613 1-529). The conditions noted are these: protein: recombinant; tags: N-terminal GST; chain copies: 3; dsDNA, one strand shown. The essentials:
as §1

The next test concerns the target T2, SPIC (Homo sapiens, UniProt Q8N5J4 1-248).
T2 sequence: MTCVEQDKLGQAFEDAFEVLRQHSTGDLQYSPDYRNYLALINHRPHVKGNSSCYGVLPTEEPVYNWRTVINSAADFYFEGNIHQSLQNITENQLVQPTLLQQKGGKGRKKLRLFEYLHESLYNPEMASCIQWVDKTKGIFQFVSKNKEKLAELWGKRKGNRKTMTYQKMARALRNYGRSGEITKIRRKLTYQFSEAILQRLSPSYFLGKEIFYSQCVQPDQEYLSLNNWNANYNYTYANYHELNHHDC
To be noted: protein: recombinant; tags: N-terminal GST; dsDNA, one strand shown. The essentials:
as §1

Another test addresses ELF4 (Homo sapiens, UniProt Q99607 1-663). The conditions noted are these: protein: recombinant; tags: N-terminal GST; dsDNA, one strand shown. A digest of the protocol:
as §1

The target in another test is T3, ELK4 (Homo sapiens, UniProt P28324-2 1-405).
T3 sequence: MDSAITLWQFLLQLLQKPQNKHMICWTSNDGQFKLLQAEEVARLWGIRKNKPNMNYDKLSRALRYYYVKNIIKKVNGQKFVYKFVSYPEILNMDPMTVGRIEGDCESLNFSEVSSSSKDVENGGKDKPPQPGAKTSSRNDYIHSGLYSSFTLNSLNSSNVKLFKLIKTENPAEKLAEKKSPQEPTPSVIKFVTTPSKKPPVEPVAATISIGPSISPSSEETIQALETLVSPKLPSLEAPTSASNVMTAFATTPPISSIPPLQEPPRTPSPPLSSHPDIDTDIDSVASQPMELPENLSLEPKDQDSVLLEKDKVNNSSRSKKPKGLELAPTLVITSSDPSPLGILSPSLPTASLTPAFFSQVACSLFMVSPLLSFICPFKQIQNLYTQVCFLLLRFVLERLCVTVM
To be noted: protein: recombinant; tags: N-terminal GST; dsDNA, one strand shown. A digest of the protocol:
as §1

Another test has as its target T4, ETV2 (Homo sapiens, UniProt O00321 1-342).
T4 sequence: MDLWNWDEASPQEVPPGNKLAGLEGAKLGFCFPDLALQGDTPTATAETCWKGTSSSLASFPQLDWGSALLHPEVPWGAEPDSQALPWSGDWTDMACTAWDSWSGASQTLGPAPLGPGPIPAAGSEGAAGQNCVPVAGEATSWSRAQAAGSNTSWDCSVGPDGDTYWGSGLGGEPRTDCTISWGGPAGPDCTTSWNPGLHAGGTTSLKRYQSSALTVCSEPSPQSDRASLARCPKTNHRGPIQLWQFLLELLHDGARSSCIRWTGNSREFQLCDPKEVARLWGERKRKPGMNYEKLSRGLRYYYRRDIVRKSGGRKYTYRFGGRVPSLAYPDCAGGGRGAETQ
The conditions noted are these: protein: recombinant; tags: N-terminal GST; dsDNA, one strand shown. The essentials:
as §1

A further test has as its target T5, ELF3 (Homo sapiens, UniProt P78545 1-371).
T5 sequence: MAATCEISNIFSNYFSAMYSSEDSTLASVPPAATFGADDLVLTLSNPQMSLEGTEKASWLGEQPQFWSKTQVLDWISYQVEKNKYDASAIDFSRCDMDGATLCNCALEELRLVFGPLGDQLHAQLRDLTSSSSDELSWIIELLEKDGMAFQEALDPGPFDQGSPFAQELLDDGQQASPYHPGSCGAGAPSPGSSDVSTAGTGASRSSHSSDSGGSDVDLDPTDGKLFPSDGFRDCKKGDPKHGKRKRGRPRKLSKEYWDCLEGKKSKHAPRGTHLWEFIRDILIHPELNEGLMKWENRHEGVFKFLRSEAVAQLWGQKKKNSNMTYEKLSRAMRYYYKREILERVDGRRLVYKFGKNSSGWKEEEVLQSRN
To be noted: protein: recombinant; tags: N-terminal GST; dsDNA, one strand shown. A digest of the protocol: as §1

The next test deals with CRX (Homo sapiens, UniProt O43186 1-299). The conditions noted are these: protein: recombinant; tags: N-terminal GST; dsDNA, one strand shown. The essentials:
as §1

The target of another test is ETV1 (Homo sapiens, UniProt P50549 1-477). To be noted: protein: recombinant; tags: N-terminal GST; dsDNA, one strand shown. A digest of the protocol:
as §1

A further test has as its target T6, ERF (Homo sapiens, UniProt P50548 1-548).
T6 sequence: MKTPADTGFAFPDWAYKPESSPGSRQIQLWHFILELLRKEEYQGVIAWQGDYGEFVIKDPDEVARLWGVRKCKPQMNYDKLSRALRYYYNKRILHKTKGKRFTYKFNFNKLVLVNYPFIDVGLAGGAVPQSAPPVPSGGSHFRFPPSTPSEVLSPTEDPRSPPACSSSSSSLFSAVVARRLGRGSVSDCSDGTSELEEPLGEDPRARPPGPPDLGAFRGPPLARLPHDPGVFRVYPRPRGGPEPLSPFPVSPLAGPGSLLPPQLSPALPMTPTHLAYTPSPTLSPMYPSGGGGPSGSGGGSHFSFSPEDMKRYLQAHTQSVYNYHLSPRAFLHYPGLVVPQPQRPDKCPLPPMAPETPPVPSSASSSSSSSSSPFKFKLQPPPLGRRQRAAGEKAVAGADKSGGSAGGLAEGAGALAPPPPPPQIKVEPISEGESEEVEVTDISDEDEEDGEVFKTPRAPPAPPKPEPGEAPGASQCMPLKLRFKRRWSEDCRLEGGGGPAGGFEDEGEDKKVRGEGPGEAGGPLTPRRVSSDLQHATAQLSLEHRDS
The conditions noted are these: protein: recombinant; tags: N-terminal GST; dsDNA, one strand shown. The essentials: as §1

A further test concerns the target T7, ETV3L (Homo sapiens, UniProt Q6ZN32 1-361).
T7 sequence: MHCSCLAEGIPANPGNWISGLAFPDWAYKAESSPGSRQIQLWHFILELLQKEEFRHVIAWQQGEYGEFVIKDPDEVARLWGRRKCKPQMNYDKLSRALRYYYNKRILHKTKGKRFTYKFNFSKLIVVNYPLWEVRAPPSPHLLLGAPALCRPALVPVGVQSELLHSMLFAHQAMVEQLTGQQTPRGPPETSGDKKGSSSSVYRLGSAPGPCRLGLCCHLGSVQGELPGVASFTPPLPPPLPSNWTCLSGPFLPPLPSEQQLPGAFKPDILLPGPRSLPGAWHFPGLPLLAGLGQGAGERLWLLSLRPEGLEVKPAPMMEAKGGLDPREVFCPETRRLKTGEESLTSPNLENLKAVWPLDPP
To be noted: protein: recombinant; tags: N-terminal GST; dsDNA, one strand shown. The essentials:
as §1

The target of a further test is T8, ETS2 (Homo sapiens, UniProt P15036 1-469).
T8 sequence: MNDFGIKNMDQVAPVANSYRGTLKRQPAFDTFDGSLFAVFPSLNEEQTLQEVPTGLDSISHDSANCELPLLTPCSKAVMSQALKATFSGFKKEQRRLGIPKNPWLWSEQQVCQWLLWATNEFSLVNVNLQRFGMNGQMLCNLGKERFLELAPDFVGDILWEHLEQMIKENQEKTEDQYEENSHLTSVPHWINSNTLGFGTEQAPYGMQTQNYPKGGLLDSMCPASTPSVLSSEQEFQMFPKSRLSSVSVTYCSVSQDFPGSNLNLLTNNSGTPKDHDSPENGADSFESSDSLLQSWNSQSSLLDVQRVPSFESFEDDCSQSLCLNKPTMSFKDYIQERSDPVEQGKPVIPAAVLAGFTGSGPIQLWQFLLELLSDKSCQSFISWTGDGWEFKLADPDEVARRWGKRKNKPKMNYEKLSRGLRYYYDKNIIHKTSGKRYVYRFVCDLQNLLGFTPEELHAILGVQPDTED
The conditions noted are these: protein: recombinant; tags: N-terminal GST; dsDNA, one strand shown. The essentials: as §1

The next test has as its target T9, SPDEF (Homo sapiens, UniProt O95238 1-335).
T9 sequence: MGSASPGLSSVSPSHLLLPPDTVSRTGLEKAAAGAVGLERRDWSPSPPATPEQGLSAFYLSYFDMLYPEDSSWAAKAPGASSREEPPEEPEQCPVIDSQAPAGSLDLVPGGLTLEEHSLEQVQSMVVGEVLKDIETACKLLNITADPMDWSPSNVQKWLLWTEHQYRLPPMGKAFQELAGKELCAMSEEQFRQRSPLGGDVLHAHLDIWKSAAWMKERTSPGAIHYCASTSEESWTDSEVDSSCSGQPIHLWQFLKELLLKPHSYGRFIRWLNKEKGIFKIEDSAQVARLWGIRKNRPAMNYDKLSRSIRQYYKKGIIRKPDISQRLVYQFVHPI
To be noted: protein: recombinant; tags: N-terminal GST; dsDNA, one strand shown. The essentials: as §1

The target of another test is T10, ETV7 (Homo sapiens, UniProt Q9Y603 1-341).
T10 sequence: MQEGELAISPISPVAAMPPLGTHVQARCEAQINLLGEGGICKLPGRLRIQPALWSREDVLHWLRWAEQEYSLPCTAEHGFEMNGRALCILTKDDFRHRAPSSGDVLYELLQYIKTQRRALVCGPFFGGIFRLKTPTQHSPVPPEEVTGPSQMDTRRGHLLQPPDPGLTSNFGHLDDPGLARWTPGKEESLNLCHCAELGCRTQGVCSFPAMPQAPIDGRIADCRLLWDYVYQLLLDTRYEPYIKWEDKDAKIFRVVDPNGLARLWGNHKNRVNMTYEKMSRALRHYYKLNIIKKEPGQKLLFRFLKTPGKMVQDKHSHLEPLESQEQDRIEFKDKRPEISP
The conditions noted are these: protein: recombinant; tags: N-terminal GST; dsDNA, one strand shown. A digest of the protocol:
as §1

The next test deals with T11, ELF5 (Homo sapiens, UniProt Q9UKW6-2 1-255).
T11 sequence: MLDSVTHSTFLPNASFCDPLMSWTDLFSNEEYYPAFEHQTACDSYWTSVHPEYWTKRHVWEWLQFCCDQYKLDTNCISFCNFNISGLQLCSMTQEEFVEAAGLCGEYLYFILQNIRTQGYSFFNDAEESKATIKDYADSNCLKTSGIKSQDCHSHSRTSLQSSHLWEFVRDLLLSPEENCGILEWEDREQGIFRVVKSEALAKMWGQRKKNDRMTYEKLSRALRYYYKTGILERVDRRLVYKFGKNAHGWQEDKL
The conditions noted are these: protein: recombinant; tags: N-terminal GST; dsDNA, one strand shown. The essentials:
as §1

A further test concerns the target T12, ETV3 (Homo sapiens, UniProt P41162-2 1-143).
T12 sequence: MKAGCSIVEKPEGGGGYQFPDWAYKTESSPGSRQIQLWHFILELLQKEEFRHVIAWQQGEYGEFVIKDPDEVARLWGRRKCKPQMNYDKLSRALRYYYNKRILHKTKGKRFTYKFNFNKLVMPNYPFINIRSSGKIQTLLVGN
To be noted: protein: recombinant; tags: N-terminal GST; dsDNA, one strand shown. The essentials: as §1

A further test deals with ETV6 (Homo sapiens, UniProt P41212 1-452). The conditions noted are these: protein: recombinant; tags: N-terminal GST; dsDNA, one strand shown. A digest of the protocol: as §1
ETV6, sequence (P41212 whole entry): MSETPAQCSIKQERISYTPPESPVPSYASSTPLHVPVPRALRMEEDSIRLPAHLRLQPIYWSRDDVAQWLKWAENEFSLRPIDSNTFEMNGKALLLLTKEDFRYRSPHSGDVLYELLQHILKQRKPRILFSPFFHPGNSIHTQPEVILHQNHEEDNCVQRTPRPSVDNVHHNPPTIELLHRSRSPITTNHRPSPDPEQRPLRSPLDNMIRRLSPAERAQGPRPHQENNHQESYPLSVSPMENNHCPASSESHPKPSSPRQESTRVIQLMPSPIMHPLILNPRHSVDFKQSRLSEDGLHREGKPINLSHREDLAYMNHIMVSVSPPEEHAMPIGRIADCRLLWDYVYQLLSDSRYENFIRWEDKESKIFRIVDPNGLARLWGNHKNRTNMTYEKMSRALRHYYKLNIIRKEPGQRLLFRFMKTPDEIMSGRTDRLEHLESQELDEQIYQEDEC

ETV1, sequence (P50549 whole entry): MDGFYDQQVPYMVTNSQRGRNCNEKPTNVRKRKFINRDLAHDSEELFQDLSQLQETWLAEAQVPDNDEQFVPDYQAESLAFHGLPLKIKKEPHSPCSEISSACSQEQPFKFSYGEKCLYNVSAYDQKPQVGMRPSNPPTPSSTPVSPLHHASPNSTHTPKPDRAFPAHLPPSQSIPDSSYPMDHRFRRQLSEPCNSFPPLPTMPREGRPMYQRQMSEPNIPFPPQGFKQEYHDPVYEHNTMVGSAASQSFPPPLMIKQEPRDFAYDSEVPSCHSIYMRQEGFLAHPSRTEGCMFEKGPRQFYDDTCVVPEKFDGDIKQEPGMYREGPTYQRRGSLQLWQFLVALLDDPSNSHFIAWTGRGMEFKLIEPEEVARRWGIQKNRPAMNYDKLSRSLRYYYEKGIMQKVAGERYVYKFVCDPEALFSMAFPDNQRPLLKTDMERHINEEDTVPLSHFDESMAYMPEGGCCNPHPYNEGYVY
CRX, sequence (O43186 whole entry): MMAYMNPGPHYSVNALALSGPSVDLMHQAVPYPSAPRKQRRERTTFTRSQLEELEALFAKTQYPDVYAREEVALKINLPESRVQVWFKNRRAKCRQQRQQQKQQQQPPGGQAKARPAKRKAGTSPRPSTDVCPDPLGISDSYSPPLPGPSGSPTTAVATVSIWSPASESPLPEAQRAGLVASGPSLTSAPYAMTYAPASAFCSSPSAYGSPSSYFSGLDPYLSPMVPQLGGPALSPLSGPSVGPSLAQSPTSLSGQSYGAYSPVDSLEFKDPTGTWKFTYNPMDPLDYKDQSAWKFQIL
ELF4, sequence (Q99607 whole entry): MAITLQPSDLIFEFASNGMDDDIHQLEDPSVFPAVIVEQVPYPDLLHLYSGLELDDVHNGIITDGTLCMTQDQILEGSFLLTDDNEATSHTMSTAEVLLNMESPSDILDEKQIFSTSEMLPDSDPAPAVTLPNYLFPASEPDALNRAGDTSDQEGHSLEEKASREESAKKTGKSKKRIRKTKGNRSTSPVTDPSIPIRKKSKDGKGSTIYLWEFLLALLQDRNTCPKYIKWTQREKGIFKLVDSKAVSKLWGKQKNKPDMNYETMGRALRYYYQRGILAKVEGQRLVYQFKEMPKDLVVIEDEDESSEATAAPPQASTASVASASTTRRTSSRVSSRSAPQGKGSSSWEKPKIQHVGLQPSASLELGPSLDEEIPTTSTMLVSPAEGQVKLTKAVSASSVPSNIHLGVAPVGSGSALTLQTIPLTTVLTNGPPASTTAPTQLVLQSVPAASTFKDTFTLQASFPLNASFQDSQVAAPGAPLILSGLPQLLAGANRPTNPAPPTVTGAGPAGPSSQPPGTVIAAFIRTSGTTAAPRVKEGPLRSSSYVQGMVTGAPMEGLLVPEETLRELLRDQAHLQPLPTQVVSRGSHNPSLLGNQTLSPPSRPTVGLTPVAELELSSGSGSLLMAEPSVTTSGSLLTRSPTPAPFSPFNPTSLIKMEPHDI
HSF1, sequence (Q00613 whole entry): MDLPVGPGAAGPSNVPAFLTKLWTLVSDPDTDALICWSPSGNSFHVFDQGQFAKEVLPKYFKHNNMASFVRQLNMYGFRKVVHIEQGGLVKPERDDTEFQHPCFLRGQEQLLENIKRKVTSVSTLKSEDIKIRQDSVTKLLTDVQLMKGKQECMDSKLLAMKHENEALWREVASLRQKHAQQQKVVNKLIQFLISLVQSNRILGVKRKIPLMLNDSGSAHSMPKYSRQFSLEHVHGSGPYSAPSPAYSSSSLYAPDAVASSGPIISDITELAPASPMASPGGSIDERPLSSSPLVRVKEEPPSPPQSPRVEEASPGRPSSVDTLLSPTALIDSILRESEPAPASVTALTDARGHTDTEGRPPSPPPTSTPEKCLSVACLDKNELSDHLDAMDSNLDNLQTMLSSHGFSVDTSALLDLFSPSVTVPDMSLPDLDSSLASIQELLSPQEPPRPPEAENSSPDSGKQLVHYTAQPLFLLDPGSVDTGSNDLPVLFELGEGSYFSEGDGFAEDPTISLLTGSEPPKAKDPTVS

Consider AACTGG, for which the binding signal in the test with FEV was 1.12 fold enrichment (6-mer frequency, TF over GST control); with ETV5 it was 1.21 fold enrichment (6-mer frequency, TF over GST control); with HSF1, 1.25 fold enrichment (6-mer frequency, TF over GST control); in the test with SPIC, 1.38 fold enrichment (6-mer frequency, TF over GST control); with ELF4, 1.25 fold enrichment (6-mer frequency, TF over GST control); with ELK4, 1.27 fold enrichment (6-mer frequency, TF over GST control). For the same sequence, the binding signal in the test with ETV2 was 1.31 fold enrichment (6-mer frequency, TF over GST control); in the test with ELF3, 1.17 fold enrichment (6-mer frequency, TF over GST control); in the test with CRX it was 1.16 fold enrichment (6-mer frequency, TF over GST control); with ETV1 it was 1.14 fold enrichment (6-mer frequency, TF over GST control); with ERF, 1.18 fold enrichment (6-mer frequency, TF over GST control); in the test with ETV3L, 1.23 fold enrichment (6-mer frequency, TF over GST control). Besides, the binding signal with ETS2 was 1.3 fold enrichment (6-mer frequency, TF over GST control); with SPDEF it was 1.23 fold enrichment (6-mer frequency, TF over GST control); with ETV7, 1.23 fold enrichment (6-mer frequency, TF over GST control); with ELF5, 1.26 fold enrichment (6-mer frequency, TF over GST control); with ETV3, 1.29 fold enrichment (6-mer frequency, TF over GST control); in the test with ETV6, 1.31 fold enrichment (6-mer frequency, TF over GST control).
